Experiment [1] can be described thus: MultiTox-Fluor Cytotoxicity Assay - LYMP1-001 - Dead Cells (AID 946). Note: potency is the fitted concentration of half-maximal effect. Conditions: LYMP1-001 lymphoblastoid cells, dead-cell protease fluorescence; series mostly up to 92.2 µM. The method in brief:
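Seed 2500 LYMP1-001 cells/well, incubate 5 hr at 37 C; add compound, 16 hr at 37 C; add MultiTox-Fluor reagent, 60 min RT; read dead-cell fluorescence Ex/Em=485/520. Normalize to DMSO and 15 uM tetraoctylammonium bromide.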

The nature of experiment [2]: Cell Viability - LYMP1-002 - Assay at 16 hr (AID 948).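 Note: 0% = DMSO alone and full effect = 92 µM tetraoctylammonium bromide.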 Conditions: LYMP1-002 lymphoblastoid cell viability; series mostly up to 92.2 µM. The method in brief:
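ATP luminescence (CellTiter-Glo) was measured after 16 hr compound exposure at 37 C of 2500 lymphoblastoid LYMP1-002 cells per well. Concentration-response curves were fitted with the Hill equation to give AC50.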

The nature of experiment [3]: MultiTox-Fluor Cytotoxicity Assay - LYMP1-002 - Dead Cells (AID 960). Note: nearly all actives have a fitted effect of over 60% in size. Note: potency is the fitted concentration of half-maximal effect. Conditions: LYMP1-002 lymphoblastoid cells, dead-cell protease fluorescence; series mostly up to 46.1 µM. The method in brief: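 Human lymphoblastoid cells (LYMP1-002), 2500/well in complete medium, were exposed to compounds for 16 hr at 37 C. Dead-cell protease activity was read as bis-AAF-R110 fluorescence (Ex/Em 485/520), normalized to DMSO and 15 uM tetraoctylammonium bromide; AC50 from Hill fits.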

Experiment [4] is described as follows: Cell Viability - LYMP1-003 - Assay at 24 hr (AID 963).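 Note: plate controls were DMSO only for no effect and tetraoctylammonium bromide positive control for full effect.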 Conditions: LYMP1-003 lymphoblastoid cell viability; series mostly up to 92.2 µM. Put shortly: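 Human lymphoblastoid LYMP1-003 cells (2500/well) were rested 5 hr at 37 C, then exposed to compounds in complete medium for 24 hr at 37 C. Cellular ATP was quantified by CellTiter-Glo luminescence, and AC50 values came from Hill fits of concentration-response data.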

Experiment [5] is described as follows: Cell Viability - LYMP2-005 (AID 967).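 Note: plate controls were DMSO only for no effect and 92 µM tetraoctylammonium bromide control for full effect.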 Conditions: LYMP2-005 lymphoblastoid cell viability; series mostly up to 92.2 µM. The method in brief:
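LYMP2-005 human lymphoblastoid cells (2500/well) were treated with compounds for 24 h at 37 C. Intracellular ATP was then measured by CellTiter-Glo luminescence after 30 min at room temperature. AC50 values came from Hill-equation fits of qHTS concentration-response data.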

Experiment [6] in a line: Cell Viability - LYMP2-015 (AID 971).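 Note: 0% = DMSO only and full effect = 92 µM tetraoctylammonium bromide; nearly all actives have a fitted effect of over 55% in size.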 Conditions: LYMP2-015 lymphoblastoid cell viability; series mostly up to 92.2 µM. Put shortly:
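Human lymphoblastoid cells (2500/well) in complete medium were preincubated 5 hr at 37 C, then compound-treated 24 hr at 37 C. Intracellular ATP was read by CellTiter-Glo luminescence after 30 min at room temperature; AC50 came from Hill-equation concentration-response fits.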

A short description of experiment [7]: Cell Viability - LYMP2-023 (AID 975).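 Note: cellular ATP measured by luciferase luminescence as viability proxy; plate controls were DMSO only for no effect and 92 µM tetraoctylammonium bromide control for full effect; nearly all actives have a fitted effect of over 55% in size.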 As to conditions: LYMP2-023 lymphoblastoid cell viability; series mostly up to 92.2 µM. Put shortly: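 Human lymphoblastoid cells (2500/well) were preincubated 5 hr at 37 C, then exposed to compounds for 24 hr at 37 C in complete medium. Cellular ATP was read by CellTiter-Glo luminescence, and AC50 came from Hill-equation fits.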

A short description of experiment [8]: Cell Viability - LYMP2-025 (AID 976).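 Note: plate controls were DMSO only for no effect and tetraoctylammonium bromide control for full effect.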 As to conditions: LYMP2-025 lymphoblastoid cell viability; series mostly up to 92.2 µM. Put shortly:
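Human lymphoblastoid LYMP2-025 cells (2500/well) were pre-incubated 5 hr at 37 C, then treated with compounds for 24 hr at 37 C in complete medium. Viability was read as intracellular ATP by CellTiter-Glo luminescence; AC50 from Hill fits.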

Experiment [9] is described as follows: Cell Viability - LYMP2-002 (AID 977).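 Note: compound exposure lasted 24 h at 37 °C; plate controls were DMSO only for no effect and 92 µM tetraoctylammonium bromide for full effect.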 As to conditions: LYMP2-002 lymphoblastoid cell viability, qHTS; series mostly up to 92.2 µM. The method in brief: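 Human lymphoblastoid LYMP2-002 cells, 2500 per well, exposed to compounds for 24 h at 37 C in complete medium; viability read as intracellular ATP by CellTiter-Glo luminescence, AC50 from Hill fits.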
For orientation: In qHTS, concentration-response curves come from the screen itself.

The nature of experiment [10]: Cell Viability - LYMP2-014 (AID 983).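 Note: plate controls were DMSO only for no effect and 92 µM tetraoctylammonium bromide for full effect; nearly all actives have a fitted effect of over 50% in size.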 Conditions: LYMP2-014 lymphoblastoid cells, viability qHTS; series mostly up to 92.2 µM. Put shortly: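 Human lymphoblastoid cells (2500/well) were pre-incubated 5 hr at 37 C, then exposed to compounds in complete medium for 24 hr at 37 C. Intracellular ATP was read by CellTiter-Glo luminescence after 30 min at room temperature; AC50 from Hill fits.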

Experiment [11] is described as follows: Cell Viability - LYMP1-002 - Assay at 24 hr (AID 993). Note: % is set by controls: 0 for no effect and ±100 for the full control effect. Conditions: LYMP1-002 lymphoblastoid cells viability; series mostly up to 92.2 µM. Put shortly: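 Human lymphoblastoid LYMP1-002 cells, 2500/well in complete medium, were treated with compounds for 24 h at 37 C; intracellular ATP was read by CellTiter-Glo luminescence. AC50 values came from Hill-equation fits of qHTS concentration-response data.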

Experiment [12] can be described thus: Cell Viability - LYMP1-002 - Assay at 40 hr (AID 994).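 Note: 0% = DMSO only and full inhibition = 92 µM tetraoctylammonium bromide; nearly all actives have a fitted effect of over 60% in size.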 As to conditions: LYMP1-002 lymphoblastoid cell viability; series mostly up to 92.2 µM. Put shortly: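 Human lymphoblastoid cells, 2500/well in complete medium, were preincubated 5 hr at 37 C, then exposed to compounds for 40 hr at 37 C. Intracellular ATP was read by CellTiter-Glo luminescence after 30 min at room temperature; AC50 from Hill-equation fits.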

In experiment [13] the target is Peroxisome proliferator-activated receptor gamma (Homo sapiens) (UniProt P37231). Description: qHTS assay for small molecule agonists of peroxisome proliferator-activated receptor gamma signaling (AID 588536; active = well fitted curve in the direction sought with a large enough effect in the signal ratio, with a control signal flat, not every such curve was filed as active; the % refers to the signal ratio;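 note: 0% = DMSO basal wells and 100% = rosiglitazone at 2 µM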). Conditions: HEK293 PPARg-UAS-bla, beta-lactamase ratio, 16 h, percent of rosiglitazone response, DMSO as zero; series mostly up to 76.7 µM. The method in brief:
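Test agents, titrated, stimulated HEK293 UAS-bla cells overnight (16 h, 37 C). Substrate CCF4 was then added for two hours at room temperature before fluorescence reading.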

For experiment [14] the target is unchanged. Description: qHTS assay for small molecule antagonists of peroxisome proliferator-activated receptor gamma signaling (AID 588537; active = well fitted inhibition curve with a large enough effect in the signal ratio, with a control signal flat, not every such curve was filed as active; the % refers to the signal ratio;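 note: reporter cells co-stimulated with 50 nM rosiglitazone agonist during compound treatment; % of control where 0% means no effect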). As to conditions: HEK293 PPARg-UAS-bla, beta-lactamase ratio, antagonist mode; series mostly up to 76.8 µM. The method in brief:
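Step one: plate 3000 HEK293 UAS-bla cells per well in medium with 1% stripped serum and hold 6-6.5 h at 37 C. Step two: add compound and 50 nM agonist for 16 h. Step three: CCF4 loading, fluorescence read.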

The target of experiment [15] is Vitamin D3 receptor (Homo sapiens) (UniProt P11473). Description: qHTS assay for small molecule antagonists of vitamin D receptor signaling (AID 588541; calls by dose curve;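 note: receptor activated by calcitriol during compound treatment; % is set by controls: 0 for no effect and ±100 for the full control effect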). Conditions: HEK293T VDR-UAS-bla, beta-lactamase ratio, antagonist mode; series mostly up to 76.7 µM. The method in brief:
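VDR-UAS-bla HEK293T cells in 2% charcoal-stripped FBS were stimulated with 1-alpha,25-dihydroxyvitamin D3 (3 nM final) plus compound for 16 h at 37 C. The beta-lactamase CCF4 readout was normalized to 50 nM agonist and DMSO, and Hill fits gave IC50.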

Experiment [16] can be described thus: qHTS assay for small molecule antagonists of retinoid X receptor alpha signaling (AID 588546; active = well fitted inhibition curve with a large enough effect in the signal ratio, with a control signal flat, not every such curve was filed as active; the % refers to the signal ratio; note: potency is the fitted concentration of half-maximal effect;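 for max response: cells stimulated with 9-cis-retinoic acid as agonist; % is set by controls: 0 for no effect and ±100 for the full control effect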). As to conditions: HEK293T RXRa-UAS-bla, beta-lactamase ratio, antagonist mode; measured here: W530 green channel, cytotoxicity proxy. Put shortly: (§1)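 Beta-lactamase reporter inhibition, read as CCF4 fluorescence ratio (ex 405, em 460/530 nm) after 2 h at RT. HEK293T UAS-bla cells, 2500/well, were stimulated with 9-cis-RA at 500 or 100 nM final alongside test compound for 18 h at 37 C.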

Experiment [17] concerns the target Retinoic acid receptor RXR-alpha (Homo sapiens) (UniProt P19793). The experiment is described as above. As to conditions: HEK293T RXRa-UAS-bla, beta-lactamase ratio, antagonist mode. Put shortly: as §1
In experiment [18] the target is Thyroid hormone receptor beta (Homo sapiens) (UniProt P10828). Nature of the experiment: qHTS assay for small molecule antagonists of thyroid hormone receptor beta signaling (AID 588547; active = well fitted inhibition curve with a large enough effect in the signal ratio, with a control signal flat, not every such curve was filed as active; the % refers to the signal ratio;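 note: cells stimulated with 0.4 nM T3 agonist during compound exposure; % is set by controls: 0 for no effect and ±100 for the full control effect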). Conditions: TR-UAS-bla HEK293, beta-lactamase ratio, antagonist mode, 18 h. The method in brief: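 TR-UAS-bla GripTite HEK293 cells in 2% charcoal/dextran FBS medium; compounds 0.59 nM to 92 uM with T3 at 0.4nM final, 18 h at 37 C. Beta-lactamase read by CCF4 fluorescence (460/530 nm); Hill fits gave IC50 and efficacy.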

Experiment [19] is described as follows: qHTS assay for small molecule disruptors of the mitochondrial membrane potential - 1 hr assay (AID 651754; calls by dose curve; note: nearly all actives have a fitted effect of over 35% in size; note: potency is the fitted concentration of half-maximal effect). Conditions: series mostly up to 92.2 µM. The method in brief:
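HepG2 cells, attached overnight at 37C, were exposed to compound or DMSO vehicle for 1 hr at 37C, 5% CO2, then stained with Mito-MPS dye for 30 min. Red aggregate versus green monomer fluorescence reports membrane potential.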

Experiment [20] in a line: Confirmatory qHTS for small molecule stabilizers of the endoplasmic reticulum resident proteome: Secreted ER Calcium Modulated Protein (SERCaMP) assay (AID 1508628). Note: nearly all actives have a fitted effect of over 40% in size. Note: potency is the fitted concentration of half-maximal effect. As to conditions: SERCaMP secreted luciferase ER calcium/proteostasis reporter; series mostly up to 76.3 µM. The method in brief: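 We seeded SH-SY5Y-GLuc-SERCaMP cells, added compounds (three concentrations in the primary run, eleven up to 76.6 uM in confirmation), incubated 16 h, depleted ER calcium with thapsigargin, and read luciferase 4 h later.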

“And” between values parts separate entries of the source, which are not always exact repeats. Equal entries are not always repeated. Records with an inconclusive call do not appear. The source made the active and inactive calls. Unless noted, calls come from the whole dose curve; as a rule, active = well fitted curve in the direction sought with a large enough effect; inconclusive = small, poorly fitted or top-dose-only effect, or another doubt; inactive = no such curve, though single readings can be large; an effect the other way counts as inactive or inconclusive.

Sequence of Retinoic acid receptor RXR-alpha (Homo sapiens) (P19793 whole entry, looked up): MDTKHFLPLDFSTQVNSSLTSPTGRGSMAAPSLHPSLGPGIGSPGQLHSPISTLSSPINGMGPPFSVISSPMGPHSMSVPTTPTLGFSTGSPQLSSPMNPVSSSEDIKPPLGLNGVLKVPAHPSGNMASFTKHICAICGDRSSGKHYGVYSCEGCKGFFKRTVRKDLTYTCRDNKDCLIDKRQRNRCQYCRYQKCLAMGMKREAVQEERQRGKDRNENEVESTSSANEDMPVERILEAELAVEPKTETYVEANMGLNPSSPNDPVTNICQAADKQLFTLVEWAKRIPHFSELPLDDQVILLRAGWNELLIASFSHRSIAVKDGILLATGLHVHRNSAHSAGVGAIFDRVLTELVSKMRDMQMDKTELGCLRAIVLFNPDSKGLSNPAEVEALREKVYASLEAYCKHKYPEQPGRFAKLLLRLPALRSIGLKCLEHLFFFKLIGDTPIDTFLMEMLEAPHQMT
Sequence of Thyroid hormone receptor beta (Homo sapiens) (P10828 whole entry, looked up): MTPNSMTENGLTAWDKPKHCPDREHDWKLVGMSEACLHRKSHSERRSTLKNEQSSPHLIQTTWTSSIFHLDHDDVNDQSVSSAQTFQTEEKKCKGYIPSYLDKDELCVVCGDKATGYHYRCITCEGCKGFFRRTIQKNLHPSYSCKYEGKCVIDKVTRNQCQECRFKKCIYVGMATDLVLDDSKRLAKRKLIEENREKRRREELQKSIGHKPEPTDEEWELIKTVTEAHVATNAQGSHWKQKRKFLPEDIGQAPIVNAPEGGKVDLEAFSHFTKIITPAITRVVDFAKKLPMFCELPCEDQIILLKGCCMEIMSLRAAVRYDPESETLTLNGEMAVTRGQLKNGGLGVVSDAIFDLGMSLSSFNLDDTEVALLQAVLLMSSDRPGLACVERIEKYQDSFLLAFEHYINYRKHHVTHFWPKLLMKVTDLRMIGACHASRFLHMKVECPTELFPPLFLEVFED
Sequence of Peroxisome proliferator-activated receptor gamma (Homo sapiens) (P37231 whole entry, looked up): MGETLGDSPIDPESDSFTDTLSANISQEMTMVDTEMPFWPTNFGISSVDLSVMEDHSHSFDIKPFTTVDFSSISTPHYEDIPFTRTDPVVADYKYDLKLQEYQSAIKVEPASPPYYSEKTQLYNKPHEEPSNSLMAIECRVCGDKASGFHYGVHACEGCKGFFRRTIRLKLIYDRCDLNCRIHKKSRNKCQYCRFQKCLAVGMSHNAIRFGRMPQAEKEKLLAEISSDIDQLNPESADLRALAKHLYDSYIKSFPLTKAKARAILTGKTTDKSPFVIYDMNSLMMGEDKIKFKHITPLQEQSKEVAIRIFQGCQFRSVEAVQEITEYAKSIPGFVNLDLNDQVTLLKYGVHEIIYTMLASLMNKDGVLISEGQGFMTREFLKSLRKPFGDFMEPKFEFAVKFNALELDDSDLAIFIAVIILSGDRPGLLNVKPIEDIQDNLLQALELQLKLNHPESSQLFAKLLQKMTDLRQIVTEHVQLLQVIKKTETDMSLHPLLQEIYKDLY
Sequence of Vitamin D3 receptor (Homo sapiens) (P11473 whole entry, looked up): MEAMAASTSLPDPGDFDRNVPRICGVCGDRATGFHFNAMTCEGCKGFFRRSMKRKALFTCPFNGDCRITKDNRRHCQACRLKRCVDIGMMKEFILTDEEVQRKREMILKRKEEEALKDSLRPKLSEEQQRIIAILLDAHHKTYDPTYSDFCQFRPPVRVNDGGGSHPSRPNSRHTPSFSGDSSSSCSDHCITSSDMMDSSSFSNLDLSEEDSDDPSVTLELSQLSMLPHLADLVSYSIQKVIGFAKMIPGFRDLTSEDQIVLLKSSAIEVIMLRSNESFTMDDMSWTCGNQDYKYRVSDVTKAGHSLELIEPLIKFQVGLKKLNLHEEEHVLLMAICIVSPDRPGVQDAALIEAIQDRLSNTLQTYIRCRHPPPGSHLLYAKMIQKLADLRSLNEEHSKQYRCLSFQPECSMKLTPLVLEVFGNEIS

As to `Cc1ccccc1O`, the Potency entry in experiment [1], in [3], in experiment [12], in experiment [14] and in experiment [19] was “inactive” each time. Further, the call in experiment [2], in [4], in experiment [5], in experiment [6], in experiment [7] and in experiment [8] was inactive. The compound was called inactive in experiment [9], in experiment [10], in experiment [11], in [13] and in [15]. Moreover, the max response in [16] was -8.36% and -9.93%; in experiment [17], -5.98% (inactive) and 4.44% (inactive). Also, the activity change % (negative = inhibition) in experiment [18] is -12.9% (inactive) and -0.275% (inactive).
Take `OC[C@@H]1[C@@H](O)[C@H](O)[C@H]2[C@@H](O)CCN21`: the Potency result in experiment [20] was “inactive”.
Regarding `CC(=O)[C@H]1CC[C@H]2[C@@H]3CCC4=CC(=O)CC[C@]4(C)[C@H]3CC[C@]12C`, the Potency in experiment [1] is 50.1 µM (active); in [3] it was 10 µM (active); in [17] it was 35.5 µM (active); in experiment [19], 11.9 µM (active). The compound was called inactive in [2], in experiment [4], in [5], in [6], in [7] and in [8]. Also, the compound was called inactive in experiment [9], in experiment [10], in experiment [11], in experiment [13] and in experiment [15]. Besides, the Potency entry in [12] and in [14] was “inactive” each time. Besides, the max response in experiment [16] is 1.42%. The activity change % (negative = inhibition) in experiment [18] was -26.1% (inactive).
For the compound `CC(C)(O)C1OC2CCC3(C)C(O)(CCC4Cc5c([nH]c6ccccc56)C43C)C2=CC1=O` (stereo not given), the Potency in experiment [20] was 28.2 µM (active).

(Values after PubChem BioAssay (NCATS).)
